# MEKK3 PB1 HTS: raises or lowers MEK5 binding to the human MEKK3 PB1 domain. Q99759. hit rate 1.4% among 290,000. AID 1529. binding response (% of control), % at 10 µM. bead-based flow cytometry, Alexa488-MEK5 binding to MEKK3; actives lie on both sides; 0 = blocked by unlabeled MEK5, 100 = vehicle;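 active = binding response more than 3 SD above or below the average of its plate-row segment, actives on both sides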;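 also: Alexa488 bead fluorescence after subtracting the streptavidin-only scavenger bead signal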
# MEKK2 mut-MEK5: signal of MEK5 binding to mutant human MEKK2 PB1 domain | AID 1530 | hit rate 0.35% among 290,000 | bead flow cytometry, Alexa488-MEK5 binding to MEKK2 mutant | percent response, % at 10 µM; in the data active = percent response above about 24%, passing the limit was not always enough
# UBC13 inh: human UBC13 polyubiquitination inhibition; inhibition, % at 20 µM; hit rate 0.47% among 330,000; AID 485273; UBC13 polyubiquitin chain formation, TR-FRET; P61088; in the data active = inhibition above about 45%, passing the limit was not always enough
# Target sequence (P61088 whole entry, looked up): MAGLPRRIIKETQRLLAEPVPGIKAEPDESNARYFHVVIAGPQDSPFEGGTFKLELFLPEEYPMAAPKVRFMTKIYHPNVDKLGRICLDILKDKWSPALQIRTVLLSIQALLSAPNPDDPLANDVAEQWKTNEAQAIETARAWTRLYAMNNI
# Rce1 inhib: inhibitors of yeast Ras-converting enzyme; AID 2563; hit rate 0.27% among 290,000; calls only; yeast membranes, quenched prenylated peptide cleavage fluorescence;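 active = fall in fluorescence gain of 50% or more versus controls, with final raw signal at or below 3038400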;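 also: plate controls were neutral control wells for no effect and wells lacking membranes for full effect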
# MEKK2wt PB1 HTS: raises or lowers MEK5 binding to wildtype human MEKK2 PB1 domain | Q9Y2U5 | bead flow cytometry, Alexa488-MEK5 binding to MEKK2 WT; actives lie on both sides | binding response (% of control), % at 10 µM | hit rate 1.1% among 290,000 | AID 1531; in the data active = binding response below about 67% or above about 130%
# Casp3 counter: counter-screen for UBC13 inhibitors: human caspase-3 inhibition; shares compounds with UBC13 inh; hit rate 4% among 1,400; Recombinant caspase-3, Caspase-Glo 3/7 luminescence, 60 min; inhibition, % at 20 µM;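 active = mean inhibition across replicates above about 26%, limit read from the data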;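 also: plate controls were DMSO with caspase-3 for no effect and DMSO wells lacking enzyme for full effect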
# Target sequence (P42574 whole entry, looked up): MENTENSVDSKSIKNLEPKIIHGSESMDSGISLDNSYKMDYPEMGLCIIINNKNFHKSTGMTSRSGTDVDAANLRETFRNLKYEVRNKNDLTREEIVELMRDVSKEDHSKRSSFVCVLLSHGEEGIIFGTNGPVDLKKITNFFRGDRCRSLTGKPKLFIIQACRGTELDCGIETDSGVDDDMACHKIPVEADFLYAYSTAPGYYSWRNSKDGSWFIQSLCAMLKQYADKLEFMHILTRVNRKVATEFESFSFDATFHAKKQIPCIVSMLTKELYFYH
# UBC13 conf: human UBC13 polyubiquitin inhibition, confirmed. AID 488859. UBC13 polyubiquitination, TR-FRET, biochemical. inhibition, % at 10 µM. shares compounds with UBC13 inh. hit rate 68% among 1,400; in the data active = inhibition above about 45%
# * = called active by the depositor; i = inactive; ? = inconclusive; . = not tested or not shown. Rows were chosen to be rich in hits. Some 2.5% of all compounds tested hit in one or more screens of this group.
SMILES,MEKK3 PB1 HTS,MEKK2 mut-MEK5,UBC13 inh,Rce1 inhib,MEKK2wt PB1 HTS,Casp3 counter,UBC13 conf
C[C@@H](CN1CCC[C@H]1CN1C(N)=NC[C@@H]1Cc1ccccc1)N1C[C@@H](Cc2ccccc2)N(CCc2ccc(Cl)c(Cl)c2)C1=N,.,.,63*,.,.,-5,70*
CCCCN1C(=O)/C(=C/C=C2\SCCN2C)SC1=S,96,-8,i,i,92,.,.
C=CCNC(=O)NC(=O)CSc1nnc(C(F)(F)F)n1C,97,-9,48*,i,88,0,9
O=C(Nc1ccccc1Cl)N1CCCN(c2nc(-c3ccccc3)ns2)CC1,101,-2,12,i,97,.,.
COc1ccccc1NC(=O)c1c(N=Cc2ccccc2O)cnn1C,99,-6,87*,i,97,-1,96*
CCc1ccc(-c2cc(C(=O)N/N=C/c3ccccn3)[nH]n2)cc1,102,-1,50*,i,97,2,54*
COc1ccccc1CNC(=O)c1ccc2nc3[nH]c4ccccc4c3nc2c1,94,-6,-18,i,85,.,.
CCOC(=O)C1=C(CC)Nc2ccccc2N=C1NC(=O)c1cc(C)on1,.,.,-2,.,.,.,.
Cc1ccccc1C(=O)NCC(=O)NNC(=S)NC(=O)c1ccccc1,105,4,80*,i,104,1,82*
O=C(CCCn1c(=O)c2ccccc2n(Cc2cccc(F)c2)c1=O)NC1CCN(Cc2ccccc2)CC1,102,3,100*,i,107,4,112*
C=CCNC(=O)[C@H]1N2C(=O)c3ccccc3C2SC1(C)C (stereo partly specified),104,2,6,i,101,.,.
Cn1c(SCC(=O)NCC2CCCO2)ncc(C(=O)Nc2ccc(Cl)cc2)c1=O (stereo unspecified),.,.,58*,i,.,98*,69*
NC(=O)c1nsc(C(=O)N(c2ccc(F)cc2)C(C(=O)NCC2CCCO2)c2c[nH]c3ccccc23)c1N (stereo unspecified),107,10,63*,i,108,2,64*
COc1cccc(CNc2nc(-c3cccnc3)nc3ccccc23)c1,112,4,53*,i,113,3,42
CC(C)Cn1c(N)c(C(=O)COC(=O)c2ccc([N+](=O)[O-])o2)c(=O)n(C)c1=O,105,-1,-8,i,97,.,.
CN1CCN(C=Nc2nc3ccccc3nc2N2CCCC2)CC1,102,5,0,i,104,.,.
Cc1ccccc1OCCc1c(C)[nH]c(=S)[nH]c1=O,56,-4,14,i,68,.,.
CCOC(=O)CN(c1cc([N+](=O)[O-])ccc1OC)S(C)(=O)=O,99,-1,4,i,100,.,.
COc1cc(C(CCN2CCCCC2)c2c(OC)cc(OC)c3c(-c4ccccc4)cc(=O)oc23)cc(OC)c1OC (stereo unspecified),112,15,48*,i,133,-2,29
NC(=O)COc1ccc(/C=N\NC(=O)c2ccc(-c3ccccc3)cc2)cc1,107,10,22,i,107,.,.
CCOC(=O)Cc1csc(NC(=O)c2cccs2)n1,99,1,-2,i,98,.,.
Cc1ccccc1-c1nc(CN2CCC(C(=O)NCCCN3CCOCC3)CC2)c(C)o1,102,14,11,i,130,.,.
COc1ccc(NC(=O)N2CCNC(=O)C2CC(=O)Nc2ccc(F)cc2)cc1 (stereo unspecified),106,5,-2,i,108,.,.
CC1CC(C)CN(CCCNC(=O)c2cc3c(s2)-c2ccccc2OC3)C1 (stereo unspecified),106,25*,45*,?,142*,-2,55*
CCOC(=O)CSc1nc(C(C)(C)C)cc(C(F)(F)F)c1C#N,99,-2,47*,i,92,1,33

# Assay outcomes (PubChem BioAssay)
